From PubChem
Beta apoptosis = beta cell apoptosis inhibition | hit rate 0.8% among 300,000 | protection from apoptosis, % (test concentration not listed) | INS-1E cytokine-induced death, ATP luminescence, 48 h; percent of positive-control rescue, neutral wells zero | AID 435005;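 active means Every replicate reaches about 75%, or at least half do and their mean reaches it too, limit read from the data; inconclusive means At least half of replicates reach the limit but their mean does not; inactive means Under half of replicates reach the limit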;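 further: 0% = cytokine-treated negative control wells and 100% = positive control rescue; higher means more ATP so stronger rescue from cytokine killing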
MPTP inh = inhibitors of mitochondrial permeability transition pore; isolated mouse mitochondria, Ca2+ swelling absorbance, 30 min; inhibition, % at 10 µM; hit rate 1.4% among 360,000; AID 602449;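 active means inhibition of 50% or more, scaled per plate between neutral and stimulator controls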;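 further: 0% = DMSO wells given calcium and 100% = 1 mM EGTA wells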
CSC inhib = cancer stem cell inhibition. hit rate 1.1% among 300,000. cancer stem cell-like cells viability, luminescence. AID 2717. inhibition, % at 7.5 µM; in the data active means inhibition above about 75%; inconclusive means no clear call, values can overlap the other calls; tested in HMLE shEcad cells
Calb FLC = C. albicans growth modulation with fluconazole; C. albicans CaCi-2 (fluconazole-resistant clinical isolate) + fluconazole, Alamar Blue growth, 48 h; hit rate 0.57% among 300,000; growth inhibition, % (test concentration not listed);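 active means growth inhibition above about 58% in most replicates, limit read from the data, passing the limit was not always enough; inconclusive means exactly half the replicates above a set limit; inactive means most replicates below a set limit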;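 further: all wells also contain fluconazole at 8 µg/ml as a sub-toxic cotreatment; 0% = median of DMSO wells and 100% = median of geldanamycin control wells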
Mdm2 MdmX PPI = human Mdm2/MdmX binding inhibition. O15151+Q00987. SaOS-2 split-luciferase Mdm2/MdmX complementation, luminescence. hit rate 3% among 330,000. inhibition, % at 8 µM;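 active means inhibition of at least 50% at 8 µM in the primary screen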
SKKanGAS inh = blocks kanamycin growth of S. pyogenes SKKanGAS strain. AID 1662. BacTiter-Glo, 6 h. hit rate 1.3% among 300,000. inhibition, % at 7.5 µM;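 active means mean replicate score, as percent of positive control median, at least 50; inconclusive means mean below 50 but one replicate at or above 50; inactive means mean and every replicate below 50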;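 further: strain carries kanamycin resistance gene driven by streptokinase promoter and grows in 40 µg/ml kanamycin; loss of luminescence reflects streptokinase promoter inhibition or plain growth inhibition; 0% = median of DMSO wells and 100% = positive control at its reference dose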
Rh123 counter = mitochondrial membrane potential, counter-screen | shares compounds with MPTP inh | isolated mitochondria, Rhodamine 123 fluorescence | inhibition, % at 10 µM | hit rate 78% among 5,000 | AID 624504; in the data active means inhibition above about 22%;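 further: 0% = DMSO vehicle and 100% = positive control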
* = called active by the depositor; u = inconclusive; x = not tested or not shown. Shown are actives, neighbours in structure and some others; about 5.4% of the full set was active somewhere.

SMILES	Beta apoptosis	MPTP inh	CSC inhib	Calb FLC	Mdm2 MdmX PPI	SKKanGAS inh	Rh123 counter
COc1ccc(CCN=Cc2c(C)[nH]n(-c3ccc([N+](=O)[O-])cc3)c2=O)cc1OC	6	1	16	-1	2	0	x
COc1nc(OC)nc(Oc2ccc(Cl)cc2[N+](=O)[O-])n1	-11	-1	-7	-2	-3	-1	x
COCCNC(=O)c1ccccc1NC(=O)CCSc1ccccc1	-2	0	-10	32	14	13	x
COc1ccc(/C(O)=C2/C(=O)C(=O)N(c3ccccn3)C2c2ccc(OC)cc2)cc1 (configuration not stated)	x	0	x	5	10	-5	x
Clc1cnc(N/N=C/c2ccncc2)c(Cl)c1	-3	-2	1	-9	5	-3	x
NC(=O)NC(=O)COC(=O)/C=C/c1cccc(Br)c1	-11	0	-18	1	13	9	x
CN1CCN(CC(=O)Nc2sc3c(c2C(=O)Nc2ccccc2)CCCC3)CC1	2	-1	-9	-2	40	-9	x
N#C/C(=C\Nc1ccccc1O)c1nc2ccccc2o1	8	77*	49	-9	x	9	78*
CC(C)[C@H](NC(=O)c1ccc(Cl)c([N+](=O)[O-])c1)C(=O)NCc1ccc(Cl)cc1Cl	-4	86*	0	14	-8	1	93*
COC(=O)c1ccc(N2CCN(S(=O)(=O)c3ccc4ccccc4c3)CC2)c([N+](=O)[O-])c1	5	72*	-22	-1	-5	-14	57*
Cc1ccc(NC(=O)CSc2nc(=O)n(CCCN(C)C)c3c2CCC3)c(C)c1	-2	0	-7	-1	13	-1	x
Cc1cc(C)cc(C(=O)N(NC(=O)Nc2ccc(Cl)cc2)C(C)(C)C)c1	5	97*	-4	-4	28	-17	98*
CN(CC(=O)Nc1cccc(F)c1)C(=O)CNS(=O)(=O)c1ccc(N(C)C)c([N+](=O)[O-])c1	-5	0	-8	-3	8	-3	x
O=C(Nc1ccccc1)Nc1nnc(Cc2ccccc2F)s1	-3	4	35	-2	4	-4	x
Fc1cc(Br)ccc1NC(=S)Nc1ccccc1	x	92*	1	-9	4	-17	93*
NC(=O)NC(=O)C(Nc1ccc2c(c1)CCC2)c1ccccc1 (configuration not stated)	0	0	-10	-3	-5	0	x
Cc1ccc(-c2nc(-c3ccccn3)no2)cc1Cl	22	-2	63	-3	44	15	x
O=C(Nc1ccc(Br)cc1)/C(=C/c1cccc([N+](=O)[O-])c1)NC(=O)C1CCCCC1	2	90*	-6	11	-1	16	84*
O=C(Nc1ccccc1)c1nnn(Cc2ccccc2)c1NC(=O)C(F)(F)F	-8	89*	20	u	3	15	84*
Cc1ccc(NC(=O)Cn2c(/C=C/c3ccccc3)nc3ccccc32)cc1C	-30	63*	14	-22	45	3	60*
COc1cc(-c2cnc3c(NC=O)cc(-c4cccc(NC(C)=O)c4)cn23)cc(OC)c1OC	x	0	x	x	x	x	x
CCCc1ccc(C(=O)NC(=O)c2ccccc2O)cc1	0	59*	13	53	16	12	91*
COC(=O)C(C)(C)ONC(=O)Nc1ccc(Br)cc1	-5	12	4	-19	-8	-5	x
Cn1nc(C(C)(C)C)c([N+](=O)[O-])c1C(=O)Nc1ccc(Br)cc1	12	80*	19	-51	7	21	93*
Cc1nc2ccccc2n1C1CC(=O)N(Cc2ccccc2)C1=O (configuration not stated)	1	65*	-5	-6	15	3	58*
SMILES	Beta apoptosis	MPTP inh	CSC inhib	Calb FLC	Mdm2 MdmX PPI	SKKanGAS inh	Rh123 counter
S=C(Nc1ccc(Cc2ccncc2)cc1)Nc1cccc(Cl)c1	-5	93*	56	2	5	2	81*
O=c1[nH]nc(SCc2nnc(-c3cccc(Cl)c3)o2)n1C1CCCCC1	0	73*	-17	7	12	-10	33*
NC(=O)N/N=C/c1ccc(-n2nncc2-c2ccc(Cl)cc2)cc1	7	-1	x	6	27	8	x
O=C(/C=C/c1ccc(F)cc1)Nc1cc(S(=O)(=O)N2CCOCC2)ccc1N1CCCC1	3	0	7	0	24	3	x
O=C(NCc1csc(-c2cccs2)n1)Nc1cccc(Cl)c1	-1	76*	1	-10	7	-4	82*
CSc1ccccc1NC(=O)Nc1cccc(Cl)c1	x	62*	x	-5	-59	-1	85*
COc1ccc(C(C)=O)c2c(O)cccc12	1	4	-5	5	2	-1	x
Oc1c(Cl)cc(Cl)cc1/C=N/NC(=S)NC1CC2C=CC1C2 (configuration not stated)	x	89*	100*	17	37	111*	62*
N#C/C(=C\c1ccc(-c2ccccc2C(=O)O)o1)c1nc2ccccc2[nH]1	-2	1	1	3	-22	6	x
O=C(Nc1ccncc1)c1ccc(Cl)c(S(=O)(=O)N2CCc3ccccc32)c1	x	58*	30	31	43	-6	91*
Cc1nccc(-c2cccc(NC(=O)Nc3ccc(Cl)cc3)c2)n1	-3	83*	14	0	-1	-6	93*
C/C(CC(=O)Nc1ccc(Cl)c(C(F)(F)F)c1)=N\NC(=O)c1ccccc1O	23	98*	-12	-1	44	104*	70*
Cc1cc(Cl)c(S(=O)(=O)NC2CCCC2)cc1OCC(=O)NC1CCCCC1	27	80*	-10	-20	14	3	72*
COc1ccc(S(=O)(=O)N2CCN(CC(O)CN3CCOCC3)CC2)cc1 (configuration not stated)	-1	0	x	x	-8	x	x
CCCCN(C(=O)c1cccc(S(=O)(=O)N2CCN(C)CC2)c1)c1c(N)n(CC(C)C)c(=O)[nH]c1=O	x	-1	x	x	4	x	x
O=C(COC(=O)c1cc(S(=O)(=O)Nc2ccccc2Cl)ccc1O)Nc1ccc(F)c(F)c1F	4	68*	-10	x	11	x	85*
Cc1c(C(=O)NCCC2=CCCCC2)sc2ncnc(N3CCCCC3C)c12 (configuration not stated)	2	0	-15	-1	15	-4	x
COC(=O)Cc1c(C)nc2nc(-c3ccc(C)cc3)[nH]n2c1=O	4	-2	-13	-6	5	11	x
Cc1ccc(NC(=O)c2cc(C)nc3ccccc23)cc1	0	0	0	-4	10	-1	x
O=S(=O)(Nc1cc(Cl)ccc1-n1cncn1)c1cc(Br)ccc1Br	31	66*	x	x	44	x	93*
CN(C)c1nc(N)c2nccnc2n1	x	2	x	x	x	x	x
CCCCN(C)C/C(O)=C(\C#N)c1nc(-c2ccccc2)cs1	-7	2	-12	-3	-3	9	x
Cc1ccc(/C=C/c2ccc(=O)n(Cc3ccc(F)cc3)n2)cc1	-3	14	-1	0	31	-5	x
CC(C)(C)CC(C)(C)SSc1n[nH]c(=S)s1	x	51*	x	x	x	x	37*
